This experiment has as its system Vero E6 infected with SARS-CoV-2. Briefly: morphology score (similarity to uninfected cells); higher = more like uninfected cells. Particulars: 24 h.
Take `Cc1cc(C(=O)O)sc1C(N)C(=O)O` (stereo not drawn) (10 µM): the morphology score was -0.0491.
Molecule `CCOC(=O)Nc1nc2ccccc2[nH]1` [lobendazole] (10 µM) gave a morphology score of 0.0965.
Under `CCOC(=O)CC(=O)N1CCSC1COc1ccccc1OC` (stereo not drawn) [moguisteine] (10 µM) stands 0.165; under `Cc1nn(C)c2c1C(c1ccc(C(F)(F)F)cc1)C(C#N)=C(N)O2` (stereo not drawn) (10 µM), 0.0472; under `CC(C)(C)NC(=O)[C@@H]1C[C@@H]2CCCC[C@@H]2CN1C[C@@H](O)[C@H](Cc1ccccc1)NC(=O)[C@H](CC(N)=O)NC(=O)c1ccc2ccccc2n1` [saquinavir] (10 µM), 0.0775.
Under `COc1ccc(-c2nc3cc(C4=NNC(=O)CC4C)ccc3[nH]2)cc1` (stereo not drawn) [pimobendan] (10 µM) stands 0.129; under `O=C(CN1C2=NCCN2c2ccccc21)c1ccc(-c2ccccc2)cc1` (10 µM), 0.646.
Regarding `CC(C)C(=O)SCCCCC[C@H](NC(=O)OC(C)(C)C)C(=O)NC12CC3CC(CC(C3)C1)C2` (10 µM), the morphology score is -0.113.
Under `CC1(C)CCC2=C(O1)c1ccccc1C(=O)C2=O` [beta-lapachone] (10 µM) stands 0.361; under `C[N+]1(C)[C@@H]2C[C@@H](OC(=O)[C@H](CO)c3ccccc3)C[C@H]1[C@@H]1O[C@@H]12` [methscopolamine] (10 µM), -0.0273; under `CC(=O)N(CC(C)C(=O)O)c1c(I)cc(I)c(N)c1I` (stereo not drawn) [iocetamic-acid] (10 µM), 0.0591.
`CCCCCCCCNC(=O)/C(C#N)=C/c1cn(CCCN(C)C)c2ccccc12` [dynole-34-2] (10 µM) yielded a morphology score of 0.659.
Regarding `C=C1/C(=C\C=C2/CCC[C@]3(C)[C@@H]([C@H](C)/C=C/C=C/C(O)(CC)CC)CC[C@@H]23)C[C@@H](O)C[C@@H]1O` [seocalcitol] (10 µM), the morphology score was -0.0779.
The molecule `C=C1/C(=C\C=C2/CCC[C@]3(C)[C@@H]([C@H](C)CCCC(C)(C)O)CC[C@@H]23)C[C@@H](O)C[C@@H]1O` [calcitriol] (10 µM) gave a morphology score of 0.098.
Under `O=S(=O)(Cc1ccccc1)Nc1ccc(-c2ccc3c(cnn3-c3ccc(F)cc3)c2)c(C(F)(F)F)c1` (10 µM) stands 0.22; under `CCCCCCCCCCCCCCCCCC(=O)OCC(O)CO` (stereo not drawn) [monostearin] (10 µM), -0.0152.
For the molecule `CCOC(=O)C1=C(N)Oc2ccc(Br)cc2C1C(C#N)C(=O)OCC` (stereo not drawn) (10 µM), the morphology score turned out to be 0.0924.
The result for `CC[C@@H](CO)NC(=O)[C@@H]1C=C2c3cccc4[nH]cc(c34)C[C@H]2N(C)C1` [methylergometrine] (10 µM) reads 0.112; that for `O=P(O)(O)C(O)(Cc1cccnc1)P(=O)(O)O` [risedronate] (10 µM), 0.123.
With `Fc1ccc(Cn2c(NC3CCNCC3)nc3ccccc32)cc1` [tecastemizole] (10 µM), the morphology score was -0.00173.
The molecule `O=C1[C@H]2CCCC[C@H]2C(=O)N1CCCCN1CCN(c2nsc3ccccc23)CC1` [perospirone] (10 µM) yielded a morphology score of 0.0481.
Under `CCOC(=O)[C@H](Cc1ccc([N+](=O)[O-])cc1)NC(=O)c1ccccc1` (10 µM) stands 0.37.
Take `CCOC(=O)c1ccc(-n2cc(Cc3cnc(OCC)nc3)c(=O)nc2SCc2ccc(F)cc2)cc1` (10 µM): the morphology score worked out at 0.18.
Under `CC1(C)OC2(C)C(O)CC1CC2O` (stereo not drawn) [epomediol] (10 µM) stands 0.173.
Under `O=C(O)CCNc1cc(N2CCc3ccccc3CC2)nc(-c2ccccn2)n1` (10 µM) stands 0.19; under `COc1ccccc1C(=O)Nc1cc2c(cc1N1CCCC1)n(C)c(=O)n2C` (10 µM), 0.0131.
Under `Cn1c2c(c3ccccc31)CCNCC2` (10 µM) stands 0.0193; under `CCC(=O)OCC(=O)[C@@]1(OC(=O)CC)[C@@H](C)C[C@H]2[C@@H]3CCC4=CC(=O)C=C[C@]4(C)[C@@]3(Cl)[C@@H](O)C[C@@]21C` [beclomethasone-dipropionate] (10 µM), 0.126.
Molecule `O=C(O)c1cc(=O)c2c(OCC(O)COc3cccc4oc(C(=O)O)cc(=O)c34)cccc2o1` [cromoglicic-acid] (10 µM) came in with a morphology score of 0.204.
For `COc1ccc2[nH]c(SCc3ncc(C)c(OC)c3C)nc2c1` [omeprazole-sulfide] (10 µM), the morphology score stood at 0.191.
In turn, `CCOC(=O)c1ccc(NC2CCCCC2)c(N)c1` [ferrostatin-1] (10 µM) gave a morphology score of 0.117.
`S=C(NCc1ccc2c(c1)OCO2)N1CCN(c2ncnc3c2oc2ccccc23)CC1` [amuvatinib] (0.833333 µM) showed a morphology score of 0.0595.
The result for `O=C(Nc1nc(-c2cc(Cl)cs2)c(N2CCN(C3CCCCC3)CC2)s1)c1cnc(N2CCC(C(=O)O)CC2)c(Cl)c1` [avatrombopag] (10 µM) reads 0.0997.

The values are drawn from the supplement of paper PMC13380429.
